# Assay results taken from the supplement of paper PMC6411743.
# ± gives the standard deviation of the averaged measurements. About 6,500 targets were measured; listed, in parts, are those with the largest changes and a random draw of the rest.
# Key:
# Assay in all cases: NP40-soluble protein abundance relative to vehicle (solubility fold change) (ratio); higher = more soluble protein in presence of ATP
# DDX50 = molecular target: T1, DDX50 (UniProt Q9BQ39)
# T1 sequence (whole entry): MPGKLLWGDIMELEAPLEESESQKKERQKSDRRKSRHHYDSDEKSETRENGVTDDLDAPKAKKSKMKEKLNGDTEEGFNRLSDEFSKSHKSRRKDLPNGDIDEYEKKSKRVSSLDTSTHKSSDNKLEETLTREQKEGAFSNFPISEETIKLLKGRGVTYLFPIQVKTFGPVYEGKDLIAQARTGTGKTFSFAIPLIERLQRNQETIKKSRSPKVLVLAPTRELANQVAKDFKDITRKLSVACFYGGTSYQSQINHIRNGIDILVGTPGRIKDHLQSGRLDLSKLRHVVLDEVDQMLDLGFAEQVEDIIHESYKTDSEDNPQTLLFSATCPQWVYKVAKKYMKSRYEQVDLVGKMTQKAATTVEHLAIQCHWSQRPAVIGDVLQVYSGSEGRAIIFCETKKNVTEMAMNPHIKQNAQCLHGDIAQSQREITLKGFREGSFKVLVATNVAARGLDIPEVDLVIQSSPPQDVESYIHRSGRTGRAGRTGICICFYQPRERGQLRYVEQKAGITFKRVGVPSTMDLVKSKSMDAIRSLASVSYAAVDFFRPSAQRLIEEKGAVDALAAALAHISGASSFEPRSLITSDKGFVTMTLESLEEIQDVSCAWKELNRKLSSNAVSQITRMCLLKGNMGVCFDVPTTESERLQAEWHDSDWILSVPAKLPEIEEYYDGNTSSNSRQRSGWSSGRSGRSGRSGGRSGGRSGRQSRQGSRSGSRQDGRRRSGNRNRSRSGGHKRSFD
# Procedure, shortened: (§1)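 In three independent experiments, Jurkat crude lysate made by Dounce homogenisation was treated for 10 min at room temperature and then 3 min at 37 °C with eight concentrations ranging from 0.1 to 10 mM. It was then solubilised with 0.8% NP40 plus benzonase for 60 min at 4 °C and ultracentrifuged. The supernatant was TMT-labelled for LC-MS/MS, and each value is the fold change against the detergent-processed vehicle for the same replicate, using vsn-normalised intensities.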
# PINX1 = molecular target: T2, PINX1 (UniProt Q96BK5)
# T2 sequence (whole entry): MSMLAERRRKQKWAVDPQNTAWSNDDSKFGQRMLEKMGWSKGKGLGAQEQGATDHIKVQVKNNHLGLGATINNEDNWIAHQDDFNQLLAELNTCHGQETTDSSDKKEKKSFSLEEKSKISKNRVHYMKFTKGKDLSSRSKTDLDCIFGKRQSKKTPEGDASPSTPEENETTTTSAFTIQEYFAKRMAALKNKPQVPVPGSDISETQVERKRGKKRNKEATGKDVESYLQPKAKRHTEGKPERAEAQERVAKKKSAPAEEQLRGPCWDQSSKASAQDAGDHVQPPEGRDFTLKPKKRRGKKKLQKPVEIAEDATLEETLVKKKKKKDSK
# Procedure, shortened: as §1
# [1] = molecular target: T3, UniProt Q969F9|Q969F9-2|G5E9V4
# T3 sequence (whole entry): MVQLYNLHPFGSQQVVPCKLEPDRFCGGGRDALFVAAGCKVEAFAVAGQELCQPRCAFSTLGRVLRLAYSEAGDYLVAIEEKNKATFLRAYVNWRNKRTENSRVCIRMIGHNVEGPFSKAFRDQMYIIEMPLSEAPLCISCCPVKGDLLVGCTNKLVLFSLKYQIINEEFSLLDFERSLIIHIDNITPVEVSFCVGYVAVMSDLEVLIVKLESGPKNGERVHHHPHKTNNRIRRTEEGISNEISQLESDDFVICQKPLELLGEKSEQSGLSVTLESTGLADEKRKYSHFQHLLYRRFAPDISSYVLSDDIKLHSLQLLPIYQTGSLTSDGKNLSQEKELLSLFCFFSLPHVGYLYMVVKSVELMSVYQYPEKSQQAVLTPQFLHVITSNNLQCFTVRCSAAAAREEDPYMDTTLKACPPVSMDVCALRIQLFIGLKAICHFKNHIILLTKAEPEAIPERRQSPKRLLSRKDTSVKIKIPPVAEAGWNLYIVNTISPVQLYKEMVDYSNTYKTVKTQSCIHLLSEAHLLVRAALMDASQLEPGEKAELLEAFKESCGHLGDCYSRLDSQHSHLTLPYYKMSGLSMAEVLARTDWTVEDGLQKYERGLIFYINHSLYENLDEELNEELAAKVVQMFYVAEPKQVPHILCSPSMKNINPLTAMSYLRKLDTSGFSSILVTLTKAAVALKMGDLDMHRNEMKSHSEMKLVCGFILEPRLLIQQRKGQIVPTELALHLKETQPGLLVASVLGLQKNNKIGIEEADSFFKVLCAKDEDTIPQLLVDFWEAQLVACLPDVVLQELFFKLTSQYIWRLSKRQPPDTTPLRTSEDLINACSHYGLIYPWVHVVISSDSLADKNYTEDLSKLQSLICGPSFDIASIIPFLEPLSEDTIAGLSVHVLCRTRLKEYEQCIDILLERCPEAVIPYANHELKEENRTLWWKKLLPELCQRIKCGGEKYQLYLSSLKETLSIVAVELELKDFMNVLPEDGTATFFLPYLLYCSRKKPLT
# Procedure, shortened: as §1
# UniProt Q96G25|Q96G25-2 = molecular target: T4, UniProt Q96G25|Q96G25-2
# T4 sequence (whole entry): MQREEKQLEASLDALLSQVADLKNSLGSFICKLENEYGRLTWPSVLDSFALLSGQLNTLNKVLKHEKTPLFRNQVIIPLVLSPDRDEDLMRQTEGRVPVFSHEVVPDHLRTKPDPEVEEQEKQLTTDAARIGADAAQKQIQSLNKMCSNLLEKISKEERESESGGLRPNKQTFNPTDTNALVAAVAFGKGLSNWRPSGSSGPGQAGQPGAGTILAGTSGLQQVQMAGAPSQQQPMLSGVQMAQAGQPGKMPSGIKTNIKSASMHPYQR
# Procedure, shortened: as §1
# UniProt Q9BUA3 = molecular target: T5, UniProt Q9BUA3
# T5 sequence (whole entry): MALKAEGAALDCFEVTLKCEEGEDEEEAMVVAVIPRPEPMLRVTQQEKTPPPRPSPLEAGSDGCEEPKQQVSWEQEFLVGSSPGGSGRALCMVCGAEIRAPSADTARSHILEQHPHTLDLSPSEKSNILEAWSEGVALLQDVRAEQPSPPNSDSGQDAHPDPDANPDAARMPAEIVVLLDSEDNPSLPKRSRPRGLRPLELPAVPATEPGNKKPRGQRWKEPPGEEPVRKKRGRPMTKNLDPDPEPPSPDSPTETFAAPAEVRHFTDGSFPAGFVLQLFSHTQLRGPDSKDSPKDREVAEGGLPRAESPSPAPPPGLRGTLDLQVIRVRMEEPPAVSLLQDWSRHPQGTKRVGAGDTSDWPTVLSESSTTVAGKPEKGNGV
# Procedure, shortened: as §1
# UniProt Q9H993 = molecular target: T6, UniProt Q9H993
# T6 sequence (whole entry): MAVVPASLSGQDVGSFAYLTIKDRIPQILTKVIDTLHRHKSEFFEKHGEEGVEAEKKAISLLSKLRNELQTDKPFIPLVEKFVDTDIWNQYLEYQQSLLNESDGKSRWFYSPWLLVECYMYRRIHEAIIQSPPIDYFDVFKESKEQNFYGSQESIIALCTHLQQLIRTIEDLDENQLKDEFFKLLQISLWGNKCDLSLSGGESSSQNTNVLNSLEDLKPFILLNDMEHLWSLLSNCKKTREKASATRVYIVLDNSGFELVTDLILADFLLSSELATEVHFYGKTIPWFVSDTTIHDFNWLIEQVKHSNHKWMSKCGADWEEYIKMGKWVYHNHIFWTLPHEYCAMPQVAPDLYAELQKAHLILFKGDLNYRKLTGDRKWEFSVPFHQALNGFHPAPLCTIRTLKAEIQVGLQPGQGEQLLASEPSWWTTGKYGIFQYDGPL
# Procedure, shortened: as §1
# VRK1 = molecular target: T7, VRK1 (UniProt Q99986)
# T7 sequence (whole entry): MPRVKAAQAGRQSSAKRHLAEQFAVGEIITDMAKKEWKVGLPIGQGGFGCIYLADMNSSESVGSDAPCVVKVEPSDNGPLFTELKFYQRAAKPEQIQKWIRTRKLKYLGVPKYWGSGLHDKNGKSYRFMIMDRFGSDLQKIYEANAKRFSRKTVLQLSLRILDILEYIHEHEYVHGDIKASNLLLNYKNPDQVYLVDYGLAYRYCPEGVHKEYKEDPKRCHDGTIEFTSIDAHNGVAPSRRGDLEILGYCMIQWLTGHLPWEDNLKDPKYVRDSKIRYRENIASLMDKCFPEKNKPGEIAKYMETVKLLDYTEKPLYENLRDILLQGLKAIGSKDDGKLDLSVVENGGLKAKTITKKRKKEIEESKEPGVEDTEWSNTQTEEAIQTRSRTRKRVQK
# Procedure, shortened: as §1
structure (smiles),measurement,setting,value
Nc1ncnc2c1ncn2[C@@H]1O[C@H](COP(=O)(O)OP(=O)(O)OP(=O)(O)O)[C@@H](O)[C@H]1O [adenosine triphosphate],NP40-soluble protein abundance,DDX50; concentration: 1mM,1.35 ± 0.086
same,NP40-soluble protein abundance,DDX50; concentration: 2mM,1.67 ± 0.17
same,NP40-soluble protein abundance,DDX50; concentration: 4mM,2.19 ± 0.26
same,NP40-soluble protein abundance,DDX50; concentration: 6mM,2.88 ± 0.35
same,NP40-soluble protein abundance,DDX50; concentration: 8mM,3.54 ± 0.54
same,NP40-soluble protein abundance,DDX50; concentration: 10mM,4.32 ± 0.63
same,NP40-soluble protein abundance,PINX1; concentration: 1mM,1.52 ± 0.023
same,NP40-soluble protein abundance,PINX1; concentration: 2mM,1.64 ± 0.086
same,NP40-soluble protein abundance,PINX1; concentration: 4mM,1.78 ± 0.11
same,NP40-soluble protein abundance,PINX1; concentration: 6mM,1.95 ± 0.1
same,NP40-soluble protein abundance,PINX1; concentration: 8mM,1.91 ± 0.13
same,NP40-soluble protein abundance,PINX1; concentration: 10mM,2.03 ± 0.14
same,NP40-soluble protein abundance,[1]; concentration: 1mM,1.07 ± 0.16
same,NP40-soluble protein abundance,[1]; concentration: 2mM,1.11 ± 0.22
same,NP40-soluble protein abundance,[1]; concentration: 4mM,1.05 ± 0.26
same,NP40-soluble protein abundance,[1]; concentration: 6mM,1.05 ± 0.15
same,NP40-soluble protein abundance,[1]; concentration: 8mM,0.905 ± 0.044
same,NP40-soluble protein abundance,[1]; concentration: 10mM,0.962 ± 0.11
same,NP40-soluble protein abundance,UniProt Q96G25|Q96G25-2; concentration: 1mM,1 ± 0.11
same,NP40-soluble protein abundance,UniProt Q96G25|Q96G25-2; concentration: 2mM,0.976 ± 0.074
same,NP40-soluble protein abundance,UniProt Q96G25|Q96G25-2; concentration: 4mM,1.06 ± 0.035
same,NP40-soluble protein abundance,UniProt Q96G25|Q96G25-2; concentration: 6mM,1.07 ± 0.11
same,NP40-soluble protein abundance,UniProt Q96G25|Q96G25-2; concentration: 8mM,0.993 ± 0.039
same,NP40-soluble protein abundance,UniProt Q96G25|Q96G25-2; concentration: 10mM,0.965 ± 0.1
same,NP40-soluble protein abundance,UniProt Q9BUA3; concentration: 1mM,1.02 ± 0.11
same,NP40-soluble protein abundance,UniProt Q9BUA3; concentration: 2mM,1.03 ± 0.09
same,NP40-soluble protein abundance,UniProt Q9BUA3; concentration: 4mM,1.03 ± 0.082
same,NP40-soluble protein abundance,UniProt Q9BUA3; concentration: 6mM,1.04 ± 0.12
same,NP40-soluble protein abundance,UniProt Q9BUA3; concentration: 8mM,0.992 ± 0.08
same,NP40-soluble protein abundance,UniProt Q9BUA3; concentration: 10mM,1 ± 0.019
same,NP40-soluble protein abundance,UniProt Q9H993; concentration: 1mM,1.08 ± 0.068
same,NP40-soluble protein abundance,UniProt Q9H993; concentration: 2mM,1.05 ± 0.06
same,NP40-soluble protein abundance,UniProt Q9H993; concentration: 4mM,1.02 ± 0.039
same,NP40-soluble protein abundance,UniProt Q9H993; concentration: 6mM,0.991 ± 0.072
same,NP40-soluble protein abundance,UniProt Q9H993; concentration: 8mM,1.04 ± 0.047
same,NP40-soluble protein abundance,UniProt Q9H993; concentration: 10mM,1.01 ± 0.053
same,NP40-soluble protein abundance,VRK1; concentration: 1mM,1.39 ± 0.026
same,NP40-soluble protein abundance,VRK1; concentration: 2mM,1.43 ± 0.021
same,NP40-soluble protein abundance,VRK1; concentration: 4mM,1.44 ± 0.039
same,NP40-soluble protein abundance,VRK1; concentration: 6mM,1.51 ± 0.057
same,NP40-soluble protein abundance,VRK1; concentration: 8mM,1.52 ± 0.031
same,NP40-soluble protein abundance,VRK1; concentration: 10mM,1.48 ± 0.063
